In PubChem BioAssay (NCATS):
Records with an inconclusive call do not appear. Activity calls are given as the source filed them. The call rests on the fitted dose curve; in most records, active means well fitted curve in the direction sought with a large enough effect; inconclusive means small, poorly fitted or top-dose-only effect, or another doubt; inactive means no such curve, though single readings can be large; an effect the other way counts as inactive or inconclusive.

Tests used:
[1] = BET inhibitor-based combinations targeting novel dependencies in MECOM-rearranged (r) AML: SET-2 cell line (AID 2202231); conditions: SET-2 AML cells viability, CellTiter-Glo luminescence, 48 h; viability: active compounds read low, concentration not given here; further: nearly all actives have a fitted effect of over 35% in size;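 on viability: plate controls were DMSO treated cells for no effect and wells without cells for full effect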
How it was run: (§1)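 A 48 hr incubation preceded viability reading by CellTiter-Glo, with 15 min room-temperature development. Dose series had 11 points; normalization used DMSO and empty wells; AUC was computed and mean-centered per line as Z-AUC.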

[2] = BET inhibitor-based combinations targeting novel dependencies in MECOM-rearranged (r) AML: OCI-AML3 cell line (AID 2202232); conditions: CellTiter-Glo luminescence, 48 h; Potency: OCI-AML3 viability; series mostly up to 46 µM; further: nearly all actives have a fitted effect of over 35% in size;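 on viability (% of control): plate controls were DMSO vehicle wells for no effect and wells without cells for full effect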
How it was run: as §1

[3] = BET inhibitor-based combinations targeting novel dependencies in MECOM-rearranged (r) AML: MV-4-11 cell line (AID 2202233); conditions: MV-4-11 AML viability, CellTiter-Glo luminescence, 48 h; series mostly up to 46 µM; further: nearly all actives have a fitted effect of over 45% in size;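 on viability, % of control: plate controls were DMSO for no effect and blank wells for full effect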
How it was run: (§2)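 Each compound is tested in an 11-point concentration series against 500 seeded cells/well for 48 hr. The luminescent viability signal is normalized to DMSO and blank wells, then reduced to AUC and a cell-line-centred Z-AUC.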

[4] = BET inhibitor-based combinations targeting novel dependencies in MECOM-rearranged (r) AML: HNT-34 cell line (AID 2202234); conditions: HNT-34 AML viability, CellTiter-Glo luminescence, 48 h; series mostly up to 46 µM; further: nearly all actives have a fitted effect of over 35% in size;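 on viability (% of control): plate controls were vehicle wells for no effect and cell-free wells for full effect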
How it was run: as §2

[5] = BET inhibitor-based combinations targeting novel dependencies in MECOM-rearranged (r) AML: UCSD-AML1 cell line (AID 2202235); conditions: UCSD-AML1 AML cells viability, CellTiter-Glo, 48 h; series mostly up to 46 µM; further: nearly all actives have a fitted effect of over 40% in size;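 on viability (% of control): plate controls were DMSO vehicle wells for no effect and blank wells for full effect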
How it was run: as §2

[6] = BET inhibitor-based combinations targeting novel dependencies in MECOM-rearranged (r) AML: AML-191 cell line (AID 2202236; further: nearly all actives have a fitted effect of over 35% in size;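 on viability (% of control): plate controls were vehicle wells for no effect and wells without cells for full effect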); conditions: AML-191 viability, CellTiter-Glo luminescence, 48 h; series mostly up to 46 µM
How it was run: as §1

[7] = BET inhibitor-based combinations targeting novel dependencies in MECOM-rearranged (r) AML: AML-194 cell line (AID 2202237; further: nearly all actives have a fitted effect of over 40% in size;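 on viability (% of control): plate controls were vehicle wells for no effect and wells without cells for full effect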); conditions: AML-194 (MECOM-r AML) viability, CellTiter-Glo, 48 h; series mostly up to 46 µM
How it was run: as §1
Potency means the concentration at half of the fitted maximal effect.

CCC(C(=O)O)C1CCC(C)C(C(C)C(O)C(C)C(=O)C(CC)C2OC3(C=CC(O)[C@@]4(CC[C@](C)(C5CC[C@@](O)(CC)C(C)O5)O4)O3)C(C)CC2C)O1 (some centres not stated)
active: Potency [1] 5.25 µM | Potency [2] 1.48 µM | Potency [3] 1.66 µM | Potency [4] 0.525 µM | Potency [5] 13.2 µM | Potency [6] 2.35 µM | Potency [7] 1.18 µM

NC(CC1c2ccccc2Oc2ccccc21)(C(=O)O)C1CC1C(=O)O (configuration not stated)
inactive: viability [1] 118% | Potency [2] | Potency [3] | Potency [4] | Potency [5] | Potency [6] | Potency [7]

C/C=C/C/C=C/CCC(=O)[C@H]1O[C@H]1C(N)=O
active: Potency [1] 20.9 µM | Potency [2] 11.8 µM | Potency [3] 20.9 µM | Potency [4] 14.8 µM | Potency [5] 20.9 µM | Potency [7] 26.3 µM

C/C(=C\c1csc(C)n1)[C@@H]1C[C@@H]2O[C@]2(C)CCC[C@H](C)[C@H](O)[C@@H](C)C(=O)C(C)(C)[C@@H](O)CC(=O)N1
active: Potency [1] 0.0525 µM | Potency [2] 0.0209 µM | Potency [3] 0.0332 µM | Potency [4] 0.0148 µM | Potency [5] 0.0166 µM | Potency [6] 0.0235 µM | Potency [7] 0.0295 µM

C[C@@H]1C[C@H](N)C[C@H](c2ccncc2NC(=O)c2ccc(F)c(-c3c(F)cccc3F)n2)C1
active: Potency [1] 18.6 µM | Potency [2] 16.6 µM | Potency [3] 5.25 µM | Potency [4] 5.25 µM | Potency [6] 10.5 µM | Potency [7] 5.9 µM

C[C@@H](Oc1ccc2[nH]nc(/C=C/c3cnn(CCO)c3)c2c1)c1c(Cl)cncc1Cl
active: Potency [1] 1.05 µM | Potency [2] 8.33 µM | Potency [3] 0.296 µM | Potency [4] 0.662 µM | Potency [5] 1.05 µM | Potency [6] 0.833 µM | Potency [7] 0.934 µM

O=C(/C=C/c1ccc(/C=C/C(=O)Nc2ccc(C3=NCCN3)cc2)cc1)Nc1ccc(C2=NCCN2)cc1
inactive: viability [1] 113% | viability (% of control) [2] 117% [at 5.12 µM] | viability, % of control [3] 112% [at 5.12 µM] | viability (% of control) [4] 109% [at 5.12 µM] | viability (% of control) [5] 115% [at 5.12 µM] | viability (% of control) [6] 109% [at 5.12 µM] | viability (% of control) [7] 108% [at 5.12 µM]

CCc1cc2c(c(OCC(F)(F)F)c(C(=O)NC3CCN(C(=O)CO)CC3)n2C)c(=O)n1CC(=O)c1ccccc1
active: Potency [4] 16.6 µM
inactive: viability [1] 103% | Potency [2] | Potency [3] | Potency [5] | Potency [6] | Potency [7]

COC(=O)Nc1nc2ccc(C(=O)c3ccccc3)cc2[nH]1
active: Potency [1] 0.833 µM | Potency [2] 0.59 µM | Potency [3] 0.525 µM | Potency [4] 0.263 µM | Potency [5] 0.296 µM | Potency [6] 0.263 µM | Potency [7] 0.332 µM

CC(C)(CO)n1cc(C(=O)c2cncc(NC(=O)Cc3ccc(Cl)cn3)c2)c2cnc(N)nc21
active: Potency [3] 7.42 µM | Potency [7] 0.0833 µM
inactive: viability [1] 125% | Potency [2] | Potency [4] | Potency [5]

O=C(O)c1cccnc1
inactive: viability [1] 118% | Potency [2] | Potency [3] | Potency [4] | Potency [6] | Potency [7]

CC(C)C[C@H](NC(=O)[C@H](Cc1ccccc1)NC(=O)OCc1ccccc1)C(=O)C=O
active: Potency [6] 26.3 µM
inactive: viability [1] 114% | Potency [2] | Potency [3] | Potency [4]

COc1cc(/C=C/C(=O)CC(=O)/C=C/c2ccc(O)c(OC)c2)ccc1O
active: Potency [1] 20.9 µM | Potency [2] 8.33 µM | Potency [3] 3.32 µM | Potency [4] 14.8 µM | Potency [5] 13.2 µM | Potency [6] 16.6 µM | Potency [7] 18.6 µM

C=CC(=O)Nc1cccc(Oc2nc(Nc3ccc(N4CCN(C)CC4)cc3)nc3ccsc23)c1
active: Potency [1] 26.3 µM | Potency [2] 10.5 µM | Potency [3] 8.33 µM | Potency [4] 8.33 µM | Potency [5] 9.34 µM | Potency [6] 23.5 µM | Potency [7] 14.8 µM

Cc1ccc(NS(=O)(=O)c2ccc3c(c2)C2C=CCC2C(c2ccc(C(=O)O)cc2)N3)cc1C (configuration not stated)
inactive: viability [1] 109% | Potency [2] | Potency [3] | Potency [4] | Potency [5] | Potency [6] | Potency [7]

COc1ccnc2[nH]cc(C(=O)C(=O)N3CCN(C(=O)c4ccccc4)C[C@H]3C)c12
inactive: viability [1] 113% | Potency [2] | Potency [3] | Potency [4] | Potency [5] | Potency [7]

C/C(=N\NC(=O)c1cccc(S(=O)(=O)N2CCOCC2)c1)c1cc(Cl)ccc1O
active: Potency [1] 6.61 µM | Potency [2] 1.86 µM | Potency [3] 5.9 µM | Potency [4] 2.95 µM | Potency [6] 2.09 µM

NC(=O)C1=C(O)[C@@]2(O)C(=O)C3=C(O)c4c(O)cccc4C[C@H]3C[C@H]2CC1=O
active: Potency [1] 4.68 µM | Potency [2] 3.72 µM | Potency [3] 9.34 µM | Potency [4] 8.33 µM | Potency [6] 7.42 µM

O=C(CCCCCCC(=O)N/N=C/c1ccc(N(c2ccccc2)c2ccccc2)cc1)NO
active: Potency [1] 7.42 µM | Potency [2] 13.2 µM | Potency [3] 4.68 µM | Potency [4] 4.68 µM | Potency [5] 7.42 µM | Potency [7] 7.42 µM

CC1(C)OC2=C(C(=O)c3ccccc3C2=O)[C@H](NCc2ccccc2)[C@@H]1O
active: Potency [1] 6.61 µM | Potency [2] 11.8 µM | Potency [3] 8.33 µM | Potency [4] 7.42 µM | Potency [5] 9.34 µM | Potency [6] 7.42 µM | Potency [7] 7.42 µM

C[C@H]1[C@H](C)CC[C@]2(C(=O)O)CC[C@]3(C)C(=CC[C@@H]4[C@@]5(C)CC[C@H](O)C(C)(C)[C@@H]5CC[C@]43C)[C@H]12
inactive: viability [1] 102% | Potency [2] | Potency [3] | Potency [4] | Potency [5] | Potency [6] | Potency [7]

N#Cc1cccnc1N1CCN(C(=O)c2cccc(Cc3n[nH]c(=O)c4ccccc34)c2)CC1
active: Potency [1] 0.296 µM | Potency [2] 0.166 µM | Potency [3] 0.059 µM | Potency [4] 0.0372 µM | Potency [6] 0.118 µM | Potency [7] 0.132 µM

C[C@]12CCC3[C@@H](CC[C@H]4NC(=O)C=C[C@]34C)[C@@H]1CC[C@@H]2C(=O)Nc1cc(C(F)(F)F)ccc1C(F)(F)F (some centres not stated)
inactive: viability [1] 118% | Potency [2] | Potency [3] | Potency [4] | Potency [6] | Potency [7]

C=CC(=O)N1CC[C@@H](Oc2nc(Nc3ccc(N4CCC(N5CCN(C)CC5)CC4)cc3)c(C(N)=O)nc2CC)C1
active: Potency [1] 10.2 µM | Potency [2] 4.56 µM | Potency [3] 0.102 µM | Potency [4] 7.23 µM | Potency [6] 4.07 µM | Potency [7] 6.45 µM

C=CC(=O)N1CCC(CNc2ncnc(N)c2-c2ccc(Oc3ccccc3)cc2)CC1
active: Potency [2] 16.6 µM | Potency [3] 13.2 µM
inactive: viability [1] 101% | Potency [5]

CC(C)n1c(=O)cc(N[C@@H](C)c2ccccc2)[nH]c1=O
active: Potency [3] 14.8 µM
inactive: viability [1] 110% | Potency [2] | Potency [5] | Potency [6]

CN(Cc1cnc2nc(N)nc(N)c2n1)c1ccc(C(=O)N[C@@H](CCC(=O)O)C(=O)O)cc1
active: Potency [1] 0.0372 µM | Potency [2] 0.0468 µM | Potency [3] 0.105 µM | Potency [5] 0.332 µM

O=S(=O)(Nc1ccc(-c2cccnc2)c2cccnc12)c1cccc(C(F)(F)F)c1
active: Potency [1] 10.5 µM | Potency [2] 7.42 µM | Potency [3] 7.42 µM | Potency [4] 4.17 µM | Potency [6] 5.9 µM | Potency [7] 7.42 µM

CC(C)C(=O)OCC(=O)[C@@]12O[C@H](C3CCCCC3)O[C@@H]1C[C@H]1[C@@H]3CCC4=CC(=O)C=C[C@]4(C)[C@H]3[C@@H](O)C[C@@]12C
active: Potency [2] 14.8 µM | Potency [3] 23.5 µM | Potency [4] 20.9 µM | Potency [7] 16.6 µM
inactive: viability [1] 102%

O=C(O)CNC(=O)c1nc(Cl)c2ccccc2c1O
inactive: viability [1] 122% | Potency [2] | Potency [3] | Potency [4] | Potency [6] | Potency [7]

N#C/C(=C1/Nc2ccccc2S1)c1ccnc(OCc2ccc(CN3CCOCC3)cc2)n1
active: Potency [1] 20.9 µM | Potency [2] 14.8 µM | Potency [3] 16.6 µM | Potency [4] 16.6 µM | Potency [7] 20.9 µM

Cc1c[nH]c2nc(Nc3ccc(N4CCN(C)CC4)c(F)c3)nc(-c3cccc(CC#N)c3)c12
active: Potency [1] 2.63 µM | Potency [2] 2.95 µM | Potency [3] 0.0332 µM | Potency [4] 0.662 µM | Potency [6] 0.742 µM | Potency [7] 0.833 µM

Cc1nnn(C)c1-c1cnc2c3ccc(C(C)(C)O)cc3n([C@H](c3ccccc3)C3CCOCC3)c2c1
active: Potency [1] 0.0148 µM | Potency [2] 0.0059 µM | Potency [3] 0.0042 µM | Potency [4] 0.0295 µM | Potency [6] 0.0263 µM | Potency [7] 0.0661 µM

Cc1cc(/C=c2/sc3nc4ccccc4n3c2=O)c(C)n1-c1ccccc1
inactive: viability [1] 105% | Potency [5]
active: Potency [2] 14.8 µM | Potency [3] 20.9 µM | Potency [6] 16.6 µM

CSc1ccc(C(=O)/C=C/c2cc(C)c(OC(C)(C)C(=O)O)c(C)c2)cc1
inactive: Potency [5]
active: Potency [1] 34 µM | Potency [2] 30.3 µM | Potency [3] 6.05 µM

COc1cc(N2CCN(C)CC2)ccc1Nc1ncc2c(n1)N(C)c1ccccc1C(=O)N2C
active: Potency [1] 16.6 µM | Potency [2] 2.35 µM | Potency [3] 1.32 µM | Potency [4] 16.6 µM | Potency [6] 18.6 µM | Potency [7] 20.9 µM

Cc1cc(-c2cnn3c(NCC4CC(C)(O)C4)cc(Oc4cccnc4)nc23)ccc1C(=O)NC1CC1 (configuration not stated)
active: Potency [1] 1.18 µM | Potency [2] 0.263 µM | Potency [3] 0.332 µM | Potency [4] 0.934 µM | Potency [7] 1.05 µM

CCCNC(=O)c1cn2ncnc(Nc3cc(C(=O)NC4CC4)ccc3C)c2c1C
inactive: viability [1] 99.9% | Potency [2] | Potency [3] | Potency [4] | Potency [6] | Potency [7]

CCCCC(=O)OCC(=O)[C@]1(O)Cc2c(O)c3c(c(O)c2[C@@H](O[C@H]2C[C@H](NC(=O)C(F)(F)F)[C@H](O)[C@H](C)O2)C1)C(=O)c1c(OC)cccc1C3=O
active: Potency [1] 4.17 µM | Potency [2] 0.59 µM | Potency [3] 0.235 µM | Potency [4] 1.86 µM | Potency [6] 1.66 µM | Potency [7] 2.63 µM
